# Experimental data from article PMC4336329 (PLoS ONE, 2015).
# Hit rate of the full screen: of about 310,000 compounds, about 14,000 (4.5%) showed an effect of 50% or more. Effects have a minus sign here. This is one part of a sample in which strong results are shown more often than they occur.
# Molecular target: human ether-à-go-go-related gene (hERG) potassium channel (human, UniProt Q12809)
# Experiment: primary screen, population patch clamp on CHO cells stably expressing hERG; higher = less effect of the substance
# 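Also: peak tail current of the secondary pulse compared with the same well before compound.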
# Sequence of human ether-à-go-go-related gene (hERG) potassium channel (Q12809 whole entry, looked up): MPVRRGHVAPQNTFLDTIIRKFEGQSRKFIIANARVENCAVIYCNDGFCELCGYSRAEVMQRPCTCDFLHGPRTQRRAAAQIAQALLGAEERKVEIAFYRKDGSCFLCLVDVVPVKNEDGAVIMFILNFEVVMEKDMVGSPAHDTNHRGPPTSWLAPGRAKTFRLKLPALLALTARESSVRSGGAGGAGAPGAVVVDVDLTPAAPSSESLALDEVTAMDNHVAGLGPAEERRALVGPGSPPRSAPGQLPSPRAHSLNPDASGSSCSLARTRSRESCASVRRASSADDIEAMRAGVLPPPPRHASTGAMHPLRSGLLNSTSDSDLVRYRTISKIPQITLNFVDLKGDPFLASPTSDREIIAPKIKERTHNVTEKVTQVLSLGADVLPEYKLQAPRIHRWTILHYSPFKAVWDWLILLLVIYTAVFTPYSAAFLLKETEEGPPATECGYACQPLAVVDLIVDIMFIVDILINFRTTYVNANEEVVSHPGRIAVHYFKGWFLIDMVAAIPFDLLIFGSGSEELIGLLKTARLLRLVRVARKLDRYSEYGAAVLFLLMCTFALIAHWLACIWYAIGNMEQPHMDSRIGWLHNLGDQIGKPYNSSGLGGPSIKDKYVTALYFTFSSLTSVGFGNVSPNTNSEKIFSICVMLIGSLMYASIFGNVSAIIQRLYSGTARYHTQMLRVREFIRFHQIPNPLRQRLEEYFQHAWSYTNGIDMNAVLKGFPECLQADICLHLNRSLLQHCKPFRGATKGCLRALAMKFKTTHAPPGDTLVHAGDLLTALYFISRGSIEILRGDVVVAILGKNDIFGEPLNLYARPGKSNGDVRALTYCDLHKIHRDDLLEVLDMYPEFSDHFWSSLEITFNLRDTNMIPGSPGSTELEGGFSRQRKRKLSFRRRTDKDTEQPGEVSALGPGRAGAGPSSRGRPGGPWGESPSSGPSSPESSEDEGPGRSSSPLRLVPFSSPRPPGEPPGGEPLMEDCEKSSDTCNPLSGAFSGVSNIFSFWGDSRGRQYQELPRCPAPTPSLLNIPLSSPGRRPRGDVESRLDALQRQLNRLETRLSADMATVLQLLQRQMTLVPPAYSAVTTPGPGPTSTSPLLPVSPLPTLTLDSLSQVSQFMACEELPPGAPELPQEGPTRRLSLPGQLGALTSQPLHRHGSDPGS
row,SMILES,"hERG current change (%, negative = inhibition) at 10uM"
1,Cc1ccccc1C1=NC(C(F)(F)F)(C(F)(F)F)c2c(n(C)c(=O)n(C)c2=O)N1,3.5%
2,COc1cc(S(=O)(=O)NCCCn2ccnc2)ccc1Cl,7.94%
3,Cc1nc2c(C)cccc2c2c1CCN2c1ccccc1F,-62.4%
4,COc1ccc(C(=O)Nc2ccc(-c3ccc(C)o3)cc2)cc1S(=O)(=O)N1CCOCC1,14.6%
5,Cc1cc(S(=O)(=O)N2CCOCC2)ccc1OCC(=O)Nc1cccc(C(F)(F)F)c1,19.8%
6,COc1cccc(/C=N/n2c(-c3n[nH]c4c3CCC4)n[nH]c2=S)c1OC,14.1%
7,CC1=C/C(=C(/c2ccc(O)c(C)c2)c2ccccc2S(=O)(=O)[O-])C=CC1=O.[Na+],3.9%
8,O=c1nc(-c2ccccc2)n(-c2ccccc2)[nH]1,1.69%
9,Cc1[nH]n2c(=O)c3c(nc2c1-c1ccccc1)CCC3,0.138%
10,COc1ccc(C2Nc3ccccc3C(=O)N2NC(=O)c2ccccc2)cc1OC (stereo not shown),3.24%
11,CC(=O)c1cn(-c2ccc(Cl)cc2)c(=O)n(Cc2ccc(Br)cc2)c1=O,-11.9%
12,COc1ccc(/C=N\NC(=O)c2ccc(-c3ccccc3)cc2)cc1COC(C)=O,-0.748%
13,COC(=O)C1CCN(C(=O)Nc2ccccc2)CC1,24.3%
14,CS(=O)(=O)c1ccccc1C(=O)Nc1cc2c(cc1C(=O)O)OCCCO2,-57.3%
15,CC(C)CC(=O)NC(=S)Nc1sc2c(c1C(N)=O)CCC2,15.7%
16,N#Cc1c(NC(=O)CSc2ncccn2)oc(-c2ccccc2)c1-c1ccccc1,25.2%
17,Cc1nc2nc[nH]n2c(=O)c1CCOC(=O)c1ccccc1F,20.7%
18,Cc1cc(S(=O)(=O)NCC(C)C)ccc1OCC(=O)NCc1ccco1,-73.4%
19,OCCCc1nc2n(n1)C(c1ccccc1)C=C(c1ccc(F)cc1)N2 (stereo not shown),-12.8%
20,O=C(/C=C/c1ccccc1)N/C(=C\c1ccco1)C(=O)O,19.6%
21,Cc1cc(C(F)(F)F)c(C#N)c(SCC(=O)NC2CC2)n1,-4.11%
22,FC(F)(F)c1ccc(N2CCN(c3ncnc4c3nnn4Cc3ccccc3)CC2)nc1,-2.11%
23,CC(CN(C)Cc1ccccc1)OC(=O)c1ccc2c(c1)OCCO2.Cl (stereo not shown),5.15%
24,CCc1ccc(C(=O)N/N=C/c2cccc3ccccc23)nc1,1.8%
25,C(=N\Nc1nc(Nc2ccccc2)nc(Nc2ccccc2)n1)/c1cccnc1,-4.87%
